# From PubChem BioAssay
# Most compounds without a hit are left out; they make up all but 19% or so of the library.
# KB-3-1 tox = KB-3-1 parental cell cytotoxicity; KB-3-1 viability, CellTiter-Glo ATP luminescence, 72 h; Potency, µM (top dose mostly 46.1 µM), hits mostly cytotoxic; 400,000 compounds, 1.4% hits; AID 1347075; also: nearly all actives have a fitted effect of over 60% in size
#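 Parental KB-3-1 viability, qHTS format: 72 h compound exposure, 37 °C; CellTiter-Glo; media-only wells and DMSO plates as controls; concentration-effect fits on corrected data.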
# HT1080 IDH1KD tx = HT-1080 IDH1 knockdown cell toxicity (counter line); HT-1080 IDH1 knockdown viability, ATP luminescence, 48 h; Potency, µM (titrated, usually from 46.1 µM), without a hit: at the highest dose activity, negative = toxicity, most hits filed as cytotoxic; 360,000 compounds, 2% hits; AID 686971;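 also: 0% = DMSO wells and -100% = cell-free medium wells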
#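 Viability of IDH1-knockdown HT-1080 fibrosarcoma cells was assessed by CellTiter-Glo after 48 h at 37 °C with titrated compound; concentration-effect curves were classified by fit quality and response size.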
# HT1080NT lethal = kills 2HG-producing HT-1080-NT fibrosarcoma cells; HT-1080-NT fibrosarcoma viability, CellTiter-Glo ATP luminescence, 48 h; Potency, µM (doses to about 46.1 µM), for the others: top-dose activity, negative = less viability, usual class: cytotoxic; 360,000 compounds, 1.6% hits; AID 686970;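 also: NT is the 2HG producing partner of a matched IDH1 knockdown line; 0% = DMSO-treated cells and -100% = media-only wells without cells; nearly all actives have a fitted effect of over 55% in size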
#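 Fibrosarcoma NT cells, 750 per well in 5% FBS RPMI, were exposed to compound for 48 hours. Viability: CellTiter-Glo luminescence.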
# KB-V1 MDR tox = kills drug-selected multidrug resistant KB-V1 cells | KB-V1 MDR cells viability, CellTiter-Glo, 72 h | Potency, µM (highest dose often 46.1 µM), hits mostly cytotoxic | 400,000 compounds, 3.4% hits | AID 1347076; also: nearly all actives have a fitted effect of over 60% in size
#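 Luminescent ATP read-out (CellTiter-Glo, 10 min) measures survival of drug-selected KB-V1 MDR cells after 72 h, 37 degrees C compound exposure. Medium: phenol-red-free DMEM, 10% FBS. Values from fitted concentration-response curves.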
# DT40 TDP1 no CPT = qHTS for Inhibitors of human tyrosyl-DNA phosphodiesterase 1 (TDP1): qHTS in cells in absence of CPT; DT40 Tdp1-/- hTDP1 cells, no CPT, ATP luminescence, 48 h; AID 686978, 2013; 420,000 compounds, 15% hits; Potency, µM (highest dose often 46.2 µM), for inactives: top-dose activity change, negative = growth inhibition, actives largely listed as inhibitors; also: nearly all actives have a fitted effect of over 55% in size
#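 Compound effects on proliferation are scored in DT40 Tdp1-/-;hTDP1 cells in the absence of CPT. ATP levels (CellTiter-Glo luminescence) are recorded after a ≥48 hr, 37 °C incubation.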
# TDP1 cell CPT = growth inhibition of DT40 Tdp1-/-;hTDP1 cells with camptothecin (screen for TDP1 inhibitors). Potency, µM (doses to about 46.2 µM), for inactives: at the top dose activity change, negative = growth inhibition, hits mostly inhibitors. chicken DT40 Tdp1-/-;hTDP1 cells + 20 nM CPT, ATP luminescence, 48 h. AID 686979. 420,000 compounds, 12% hits; also: nearly all actives have a fitted effect of over 55% in size
#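 Chicken DT40 Tdp1-/- cells complemented with human TDP1, 400 cells/well, exposed to compounds plus 20 nM camptothecin for at least 48 h at 37 C; viability read as ATP content by CellTiter-Glo luminescence.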
# The depositor's hits bear a star; i = inactive; ? = inconclusive; / = not tested or not shown. Calls follow the shape of the dose curve; as a rule, active = well fitted curve in the direction sought with a large enough effect; inconclusive = small, poorly fitted or top-dose-only effect, or another doubt; inactive = no such curve, though single readings can be large; an effect the other way counts as inactive or inconclusive. Unless noted, % is scaled to controls: 0 for no effect and ±100 for the full control effect; potency is read from the fitted curve at half-maximal effect.
SMILES,KB-3-1 tox,HT1080 IDH1KD tx,HT1080NT lethal,KB-V1 MDR tox,DT40 TDP1 no CPT,TDP1 cell CPT
COc1cc2c(cc1OC)C(c1cccs1)N(C(=O)C(C)C)CC2 (configuration not stated),?,-16%,-9%,14µM*,-26%,?
COc1cc(/C=C/C(=O)NCC2CCCCC2)cc(OC)c1OC,i,7%,10%,i,-19%,-2%
CS(=O)(=O)c1ccc(C(=O)NCC2(N3CCCCC3)CCCCC2)cc1,i,16%,20%,i,-9%,-5%
Cc1oc(S(=O)(=O)N(C)C)cc1C(=O)Nc1ccc(Cl)cc1,i,16%,9%,i,?,5%
CCOC(=O)Cc1cnc(NC(=O)CSc2nc(C)cc(C)n2)s1,i,4%,-3%,?,?,-4%
COc1ccc(Nc2cc(C(=O)NCc3ccccc3OC)c3ccccc3n2)cc1,i,/,/,i,?,-20%
O=C(Nc1ccc(S(=O)(=O)N2CCOCC2)cc1)c1cc(-c2cc(Cl)ccc2O)n[nH]1,12µM*,16µM*,?,?,5.8µM*,6.5µM*
CC(C)(C)C(=O)NC(=S)NNC(=O)c1ccc(Cl)cc1Cl,?,18µM*,9.2µM*,?,5.8µM*,?
COc1cc2c(cc1OC)CN(C(=O)c1oc3ccccc3c1C)CC2,?,-24%,-29%,?,23µM*,21µM*
NS(=O)(=O)c1ccc(NC(=O)COC(=O)c2ccc([N+](=O)[O-])s2)cc1,i,2%,-2%,i,16%,-23%
O=C(COc1ccccc1Cl)NCc1ccco1,i,5%,8%,i,-26%,-5%
Cc1cccc(NCc2ccccc2O)c1C,i,-26%,-12%,i,-17%,-6%
CCOc1ccc(-n2c(SCC(=O)Nc3cc(C)ccc3C)nc3c([nH]c4ccccc43)c2=O)cc1,i,/,/,i,16µM*,13µM*
CC(C)Oc1ccc(C(=O)Nc2cc(S(=O)(=O)N3CCOCC3)ccc2N2CCOCC2)cc1,?,?,-18%,16µM*,21µM*,?
COc1ccc(C(C)=O)c(Oc2ccc(S(=O)(=O)N3CCOCC3)cn2)c1,i,3%,-4%,i,-30%,-5%
O=C(c1cc2ccccc2o1)N1CCN(c2ncccn2)CC1,i,12%,14%,i,?,?
CCc1c(C)nc2cc(-c3cc(OC)cc(OC)c3)nn2c1N1CCCC1,i,?,-10%,i,23µM*,29µM*
O=C(c1cc2c(c(-c3cccc(-c4ccncc4)c3)n1)[C@@H](CCO)N(C(=O)c1ccc3c(c1)OCO3)C2)N1CCOCC1,i,7%,-13%,i,-19%,-24%
CCc1cccc(C)c1NC(=O)CO/N=C(\C)c1cc2ccccc2o1,i,-20%,-12%,?,23µM*,18µM*
Cc1ccc(-n2ncc3c(=O)n(-c4cccc(C)c4)c(=O)[nH]c32)cc1,i,-1%,-5%,i,-7%,-10%
Cc1ccccc1NC(=O)C1Cc2ccccc2CN1C(=O)OCc1ccccc1 (configuration not stated),?,-2%,-2%,?,21µM*,?
Cc1cccc(CCN2C(N(C)C)=NC[C@@H]2Cc2ccccc2)c1,?,-11%,?,?,?,?
CCc1nn2c(=O)cc(COC(=O)c3ccc(NC(=O)COc4ccc(C)cc4)cc3)nc2s1,/,/,/,/,16µM*,?
COc1ccc(NC(=O)c2cccc(-c3ccc(O)cc3)c2)cn1,?,2.1µM*,?,i,21µM*,15µM*
COc1ccccc1N1CCN(Cc2cccc(OC)c2OC)CC1,i,-9%,-5%,i,-1%,?
